# This is part of a sample that, as a whole, favours compounds with a hit. Of some 79,000 tested, about 15% had one in any assay. A number with no mark means an inactive call. Calls of active or inactive are those of the source. No stated cut-off is given here; in the data, active means growth inhibition above about 70%; inactive means the rest.
# Test: NCI Yeast Anticancer Drug Screen. Data for the sgs1 mgt1 strain (AID 161);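 further: 0% = growth of cultures given vehicle only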
# Conditions: S. cerevisiae sgs1 mgt1 strain, at 50.0 µM, active compounds read high
# In short: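 Genetically altered yeast, compound exposure, growth inhibition relative to vehicle.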
row,SMILES,growth inhibition
1,O=C(O)/C=C/C(=O)Nc1cccc2ccccc12,55.5%
2,CCCCCN=C(C)C(C)=NCCCCC,31.4%
3,Oc1ccc(N=Nc2ccccc2)c(O)c1.Oc1ccc(N=Nc2ccccc2)c(O)c1.[Cu],98.9% (active)
4,NNc1c(Cl)cc(Cl)cc1Cl,99.7% (active)
5,C=C1C[C@H](O)[C@H]2C(C[Se]c3ccccc3)C(=O)O[C@@H]2[C@H]2[C@H](C)C(O)C[C@@H]12 (stereo not given in full),17.2%
6,O=C(CBr)Oc1ccc(-c2cccc(Br)c2)cc1,99.6% (active)
7,CCCCC1=NCCc2c1cc1c([nH]c3ccccc31)c2C,52.5%
8,CCOC(=O)NC(=S)Nc1ccsc1,11%
9,CCCCCCCCCCCCCCCCNC(C)c1ccccc1 (stereo not given),99% (active)
10,Cc1ccc(C2(O)CC(c3ccc([N+](=O)[O-])o3)=NN2C(=O)COc2ccc(Cl)cc2)cc1 (stereo not given),52.6%
11,CCOC(=O)/C(C#N)=C/c1ccccc1Br,-0.75%
12,CCCCCCCCCCCCCCCCNCCCCCCCC(=O)O,75.9% (active)
13,CC[N+]1(C)CCC(O)(c2ccc(Cl)c(Cl)c2)C(C(=O)c2ccc(Cl)c(Cl)c2)C1 (stereo not given),99% (active)
14,CC(=O)Nc1nnc(-c2coc3ccccc3c2=O)s1,20.4%
15,CCC(C)(C)NCCCCCNc1cc(OC)cc2cccnc12,56.4%
16,CSC(=Nc1ccccc1)/N=C(\SCc1ccccc1)N(C)C,99.2% (active)
17,N=Cc1cc([N+](=O)[O-])ccc1O,98.5% (active)
18,CCCCCCCC(=O)/C=C/c1ccc(C)cc1,67.6%
19,Cc1ccc(S(=O)(=O)N/N=C2/CC[C@H](C(C)(C)C)C[C@@H]2C)cc1,77.4% (active)
20,Nc1ccc2c(c1)CCc1ccccc1-2,89.8% (active)

row,SMILES,growth inhibition
1,CN(C)CCC(=O)[C@@]1(O)CC[C@H]2[C@@H]3CC=C4C[C@@H](O)CC[C@]4(C)[C@H]3CC[C@@]21C,58.1%
2,CC(=O)OC1COC(N2C(=O)C(=O)c3cc(Br)ccc32)C(OC(C)=O)C1OC(C)=O (stereo not given),2.9%
3,Cc1ccc(N2CCN(c3c(N)cncc3Br)CC2)cc1,92.8% (active)
4,O=C(O)c1ccccc1SC(Sc1ccccc1C(=O)O)c1cccc(Cl)c1,97% (active)
5,CC[N+](C)(CC)CCC(=O)/C=C/c1ccccc1,88.6% (active)
6,COc1ccc(C(C)c2cc3c(cc2OC/C(C)=N/NC(N)=O)OCO3)cc1 (stereo not given),82% (active)
7,CN=C(N)N/N=C(\C)c1ccc2c(c1)Cc1cc(Cl)ccc1-2,98.7% (active)
8,CCCCCCCCN/N=C(/C)CCCCCO,-12.7%
9,O=[N+]([O-])c1cccc2c(O)cccc12,39.1%
10,O=C1C(=O)c2ccccc2C(O)=C1Sc1ccccc1,95% (active)
11,CC(=O)N(O)c1ccc2c(c1)Cc1cc(F)ccc1-2,97.1% (active)
12,CC12CCC(=O)C=C1CCC1C2CCC2(C)C(c3cnc[nH]3)CCC12 (stereo not given),65.2%
13,O=C1OC(C2OC(=O)C(=O)C2C(=O)c2ccc(Cl)c(Cl)c2)C(C(=O)c2ccc(Cl)c(Cl)c2)C1=O (stereo not given),74.3% (active)
14,CC/C(C)=C1\CCC(CN2CCOCC2)C1=O (stereo not given),66.3%
15,COc1ccc(C2CC(=O)CC(=O)C2)cc1,32.5%
16,Cc1ccc(O)c(C(c2ccc([N+](=O)[O-])cc2)c2cc(C)ccc2O)c1,39%
17,O=C1OS(=O)(=O)c2cc3c(cc21)C1C(C2C3C3(Cl)C(Cl)=C(Cl)C2(Cl)C3(Cl)Cl)C2(Cl)C(Cl)=C(Cl)C1(Cl)C2(Cl)Cl (stereo not given),86.6% (active)
18,CCOC(=O)C1SC(=S)N(C)C1=O (stereo not given),99% (active)
19,O=C(c1ccc(Cl)c([N+](=O)[O-])c1)c1ccc(Cl)c([N+](=O)[O-])c1,85% (active)
20,Cc1cc[c]([Sn]([Cl])([O][Sn]([Cl])([c]2ccc(C)cc2)[c]2ccc(C)cc2)[c]2ccc(C)cc2)cc1,85.8% (active)

# Test: NCI Yeast Anticancer Drug Screen. Data for the cln2 rad14 strain (AID 165);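 further: 0% = growth equal to vehicle treated cultures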
# Conditions: S. cerevisiae cln2 rad14 strain, at 5.0 µM (retest, dose inferred, filed as 0.5), active compounds read high
# In short: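 Test compounds were added to cln2 rad14 yeast cultures; inhibition of growth was then determined by comparison with vehicle treatment.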
row,SMILES,growth inhibition
1,O=C(O)/C=C/C(=O)Nc1cccc2ccccc12,39%
2,CCCCCN=C(C)C(C)=NCCCCC,-50%
3,Oc1ccc(N=Nc2ccccc2)c(O)c1.Oc1ccc(N=Nc2ccccc2)c(O)c1.[Cu],1%
4,NNc1c(Cl)cc(Cl)cc1Cl,21%
5,C=C1C[C@H](O)[C@H]2C(C[Se]c3ccccc3)C(=O)O[C@@H]2[C@H]2[C@H](C)C(O)C[C@@H]12 (stereo not given in full),-2%
6,O=C(CBr)Oc1ccc(-c2cccc(Br)c2)cc1,-14%
7,CCCCC1=NCCc2c1cc1c([nH]c3ccccc31)c2C,-1%
8,CCOC(=O)NC(=S)Nc1ccsc1,0%
9,CCCCCCCCCCCCCCCCNC(C)c1ccccc1 (stereo not given),-9%
10,Cc1ccc(C2(O)CC(c3ccc([N+](=O)[O-])o3)=NN2C(=O)COc2ccc(Cl)cc2)cc1 (stereo not given),11%
11,CCOC(=O)/C(C#N)=C/c1ccccc1Br,39%
12,CCCCCCCCCCCCCCCCNCCCCCCCC(=O)O,7%
13,CC[N+]1(C)CCC(O)(c2ccc(Cl)c(Cl)c2)C(C(=O)c2ccc(Cl)c(Cl)c2)C1 (stereo not given),6%
14,CC(=O)Nc1nnc(-c2coc3ccccc3c2=O)s1,9%
15,CCC(C)(C)NCCCCCNc1cc(OC)cc2cccnc12,0%
16,CSC(=Nc1ccccc1)/N=C(\SCc1ccccc1)N(C)C,13%
17,N=Cc1cc([N+](=O)[O-])ccc1O,16%
18,CCCCCCCC(=O)/C=C/c1ccc(C)cc1,-62%
19,Cc1ccc(S(=O)(=O)N/N=C2/CC[C@H](C(C)(C)C)C[C@@H]2C)cc1,-35%
20,Nc1ccc2c(c1)CCc1ccccc1-2,-5%

row,SMILES,growth inhibition
1,CN(C)CCC(=O)[C@@]1(O)CC[C@H]2[C@@H]3CC=C4C[C@@H](O)CC[C@]4(C)[C@H]3CC[C@@]21C,8%
2,CC(=O)OC1COC(N2C(=O)C(=O)c3cc(Br)ccc32)C(OC(C)=O)C1OC(C)=O (stereo not given),-37%
3,Cc1ccc(N2CCN(c3c(N)cncc3Br)CC2)cc1,0%
4,O=C(O)c1ccccc1SC(Sc1ccccc1C(=O)O)c1cccc(Cl)c1,-1%
5,CC[N+](C)(CC)CCC(=O)/C=C/c1ccccc1,16%
6,COc1ccc(C(C)c2cc3c(cc2OC/C(C)=N/NC(N)=O)OCO3)cc1 (stereo not given),19%
7,CN=C(N)N/N=C(\C)c1ccc2c(c1)Cc1cc(Cl)ccc1-2,8%
8,CCCCCCCCN/N=C(/C)CCCCCO,-67%
9,O=[N+]([O-])c1cccc2c(O)cccc12,-3%
10,O=C1C(=O)c2ccccc2C(O)=C1Sc1ccccc1,41%
11,CC(=O)N(O)c1ccc2c(c1)Cc1cc(F)ccc1-2,45%
12,CC12CCC(=O)C=C1CCC1C2CCC2(C)C(c3cnc[nH]3)CCC12 (stereo not given),52%
13,O=C1OC(C2OC(=O)C(=O)C2C(=O)c2ccc(Cl)c(Cl)c2)C(C(=O)c2ccc(Cl)c(Cl)c2)C1=O (stereo not given),4%
14,CC/C(C)=C1\CCC(CN2CCOCC2)C1=O (stereo not given),31%
15,COc1ccc(C2CC(=O)CC(=O)C2)cc1,-64%
16,Cc1ccc(O)c(C(c2ccc([N+](=O)[O-])cc2)c2cc(C)ccc2O)c1,73% (active)
17,O=C1OS(=O)(=O)c2cc3c(cc21)C1C(C2C3C3(Cl)C(Cl)=C(Cl)C2(Cl)C3(Cl)Cl)C2(Cl)C(Cl)=C(Cl)C1(Cl)C2(Cl)Cl (stereo not given),8%
18,CCOC(=O)C1SC(=S)N(C)C1=O (stereo not given),-7%
19,O=C(c1ccc(Cl)c([N+](=O)[O-])c1)c1ccc(Cl)c([N+](=O)[O-])c1,1%
20,Cc1cc[c]([Sn]([Cl])([O][Sn]([Cl])([c]2ccc(C)cc2)[c]2ccc(C)cc2)[c]2ccc(C)cc2)cc1,2%

# — PubChem BioAssay (NCI)
